# Hits are enriched below; roughly 6% of the tested compounds scored in any of these assays.
# D3 antag – qHTS of D3 Dopamine Receptor Antagonist: qHTS; D(3) dopamine receptor (Homo sapiens), P35462; D3R cells, DiscoveRx beta-arrestin luminescence, antagonist mode; active compounds read low; max response, negative = inhibition, %; 2.5% of 360,000 active; in the data active = max response below about -50%
#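 Cells expressing the human receptor were seeded at 1500 cells/well, incubated overnight at 37 degrees C in 5% CO2, then exposed to library compounds with dopamine controls for 90 minutes at 37 degrees C before luminescent detection.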
# DRD3 agonist – qHTS of D3 Dopamine Receptor Agonist: qHTS; D(3) dopamine receptor (Homo sapiens), P35462; D3R DiscoveRx beta-arrestin cells, luminescence, 90 min; max activation, %; 0.58% of 410,000 active; in the data active = max activation above about 30%
#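 Cells at 1500/well, incubated overnight, then treated with pinned compounds (dopamine as control) for 90 min at 37 degrees C. DiscoveRx reagent added for 30 - 60 minutes at room temperature; luminescence read.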
# D1 agonist – Allosteric Agonists of the Human D1 Dopamine Receptor: qHTS. HEK293 T-REx D1 cells, calcium flux, agonist mode. activation, % at 2 µM. 1% of 360,000 active; in the data active = activation above about 30%
# Target sequence (P21728 whole entry, looked up): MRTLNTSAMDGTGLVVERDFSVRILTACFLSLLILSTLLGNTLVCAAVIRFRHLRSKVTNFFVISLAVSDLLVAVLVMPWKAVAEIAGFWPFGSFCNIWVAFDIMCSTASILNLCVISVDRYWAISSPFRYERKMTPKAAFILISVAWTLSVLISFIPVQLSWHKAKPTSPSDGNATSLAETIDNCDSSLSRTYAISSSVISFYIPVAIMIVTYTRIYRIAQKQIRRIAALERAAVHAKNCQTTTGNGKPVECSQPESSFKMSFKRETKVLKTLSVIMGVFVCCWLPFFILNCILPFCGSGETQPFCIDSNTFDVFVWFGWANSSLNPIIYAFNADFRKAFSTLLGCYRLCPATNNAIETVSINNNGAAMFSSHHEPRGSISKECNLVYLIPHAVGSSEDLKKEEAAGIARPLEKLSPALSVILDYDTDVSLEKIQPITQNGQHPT
#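 Agonism was scored from calcium flux recorded over 180 s (1 read/s) after pintool compound addition, following a 10-cycle baseline. Cells were inducible force-coupled HEK293 TREx D1, plated overnight at 30 C and loaded with no-wash calcium dye.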
# D1 antag – Antagonist of Human D 1 Dopamine Receptor: qHTS. D(1A) dopamine receptor (Homo sapiens), P21728. HEK293 TREx D1 cells, calcium flux, dopamine EC80; active compounds read low. activity change, negative = inhibition, % at 10 µM. 3.2% of 360,000 active. AID 504652, 2011; in the data active = activity change below about -30%
#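 HEK293 T-REx cells expressing inducible, force-coupled D1 receptor; no-wash Ca dye, 30–90 min RT. Cmpd → 180 s read at 1 Hz → EC80 DA → 180 s read.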
# D1 potentiator – Potentiators of Human D1 Dopamine Receptor: qHTS | D(1A) dopamine receptor (Homo sapiens), P21728 | HEK293 TREx D1 cells, calcium flux, dopamine EC20 potentiation | potentiation, % at 10 µM | 0.036% of 360,000 active; in the data active = potentiation above about 30%
# Hits are given with their value; – = inactive; ? = inconclusive; · = no result shown.
SMILES,D3 antag,DRD3 agonist,D1 agonist,D1 antag,D1 potentiator
COc1ccc(CN(C)C(c2ccccc2)c2nnnn2-c2ccccc2C)c(OC)c1C (stereo not drawn),–,–,–,–,–
CCOC(=O)C1CCCN(C(=O)c2cc(-c3ccc(C)cc3)on2)C1 (stereo not drawn),–,–,–,-49.0,–
O=[N+]([O-])c1ccc(C2=NN(c3ccccc3)C(c3ccco3)C2)cc1 (stereo not drawn),–,–,295.7,-66.9,–
COc1ccc(NC(=O)CC2C(=O)N(c3ccc(F)cc3)C(=O)N2Cc2ccc3c(c2)OCO3)cc1 (stereo not drawn),·,–,–,–,–
O=[N+]([O-])c1ccc(N2CCSCC2)cc1,–,–,–,-38,–
CCOc1ccccc1NC(=O)Cn1c(=O)n(Cc2nc(C)no2)c(=O)c2ccccc21,·,–,–,–,–
Cc1cccc(Cn2c(C)c(CNC3CCCCC3)c(C(=O)O)c2C)c1,·,–,–,–,–
COc1cccc(NC(=S)NN2CCN(C)CC2)c1,–,–,–,–,–
COc1ccc(NC(=O)NCCn2nnc3cc(S(=O)(=O)N(C)C)ccc32)cc1,·,–,–,–,–
CSc1ccc(/C=C/c2nc3ccccc3n2S(=O)(=O)c2ccc(Br)cc2)cc1,·,–,–,-30,–
O=C(c1cnsn1)N1CCCC(Nc2ccc(F)c(F)c2)C1 (stereo not drawn),?,–,–,-65,–
Cc1ccc(CN=Cc2[nH]c3ccc(Br)c(Cl)c3c2O)cc1,-101,–,–,–,–
Cc1cc(C)nc(/N=c2/ssnc2Cl)c1,–,–,–,–,–
O=c1[nH]c2ccc(NCc3ccc(-c4ccc(F)cc4)o3)cc2[nH]1,·,–,33.5,–,–
CCN1/C(=C/C(C)=O)Sc2ccc(OC)cc21,–,–,–,–,–
CCCN1C(=O)/C(=C/c2ccncc2)SC1=S,–,–,–,–,–
Cc1ccc(CC(CC(=O)O)C(=O)Nc2ccc(Cl)cc2)cc1 (stereo not drawn),–,–,–,–,–
NNc1nc(N)c2c(n1)-c1ccccc1CC21CCCC1,-51.8,–,–,–,–
Cc1ccc(-n2cccn2)c(CN2CCCC(C(=O)c3sccc3C)C2)c1 (stereo not drawn),-76,–,–,–,–
CC1CCN(Cc2ccc(-c3nnn(CC(=O)NC4CCCCC4)n3)cc2)CC1,–,–,–,–,–
O=C(O[C@@H]1OC2COC(=O)c3cc(O)c(O)c(O)c3-c3c(cc(O)c(O)c3O)C(=O)O[C@@H]([C@H]1O)[C@@H]2O)c1cc(O)c(O)c(O)c1,–,32,–,–,–
CN(C)S(=O)(=O)c1ccc(NC(=O)C2COc3ccccc3O2)cc1 (stereo not drawn),–,–,–,–,–
CCCn1c(=O)c2sccc2n2c(CCCC(=O)Nc3cccc(CC)c3)nnc12,·,–,–,–,–
COc1cc(Cl)c(C)cc1Nc1nc2ccccc2c2nnc(C)n12,·,–,–,–,–
CC(C)(C)c1ccc(OCCCCCCN2CCNCC2)cc1,–,–,·,·,·
SMILES,D3 antag,DRD3 agonist,D1 agonist,D1 antag,D1 potentiator
Cc1cc(C)nc(SCc2ccc(C(=O)NNC(=O)Nc3cccc(Cl)c3)cc2)n1,-58,–,–,–,–
COc1ccc(OC)c(NC(=O)Nc2cccc(OCc3cc(=O)n4cc(C)ccc4n3)c2)c1,·,–,–,–,–
COC(=O)C1CCN(Cc2ccc(OCCCN3CCN(c4ccc([N+](=O)[O-])cc4)CC3)cc2)CC1,-52,–,–,–,–
NCCNc1cccc2ccccc12,·,–,·,·,·
CC(=O)N1c2ccccc2C(C)(c2ccc(C)cc2)CC1(C)C (stereo not drawn),·,–,55.5,–,–
Cc1ccc(NC(=O)c2ccc(NCCCN3CCC(C)CC3)c([N+](=O)[O-])c2)cc1F,-65,–,–,–,–
CN(CCOc1cccc2ccccc12)Cc1ccccc1,-76,–,–,–,–
COc1ccc(C(=O)Nc2nnc(S(=O)(=O)N3CCN(c4ccc(C)cc4)CC3)s2)cc1,·,–,–,–,–
Cc1oc(-c2cccc(Cl)c2)nc1CN1CCCC(C(=O)N2CCN(c3ccc(F)cc3)CC2)C1 (stereo not drawn),·,–,34.6,-64.1,–
CCOc1ccc(-c2oc3ccc(C)cc3c(=O)c2O)cc1,·,–,37.1,–,–
CC(C)c1ccc2c(c1)C(N1CCN(C)CC1)Cc1cccnc1S2 (stereo not drawn),-104,–,·,·,·
O=C(Nc1ccc(F)cc1)Nc1cc(OCC(F)(F)F)cc(OCC(F)(F)F)c1,–,–,–,–,–
COc1ccc2c(c1)c1c(c(=O)n(-c3ccc(OC)c(OC)c3)c(=O)n1Cc1ccccc1C)n2C,·,–,–,–,–
NC(=O)NC(=O)C(c1ccccc1)N1CCN(S(=O)(=O)Cc2ccccc2)CC1 (stereo not drawn),–,–,–,-31.4,·
CC1CCC(C(=O)NC(C(=O)OCC(=O)c2ccccc2)C(C)C)CC1 (stereo not drawn),·,–,–,–,–
O=C(Nc1cccc(Cl)c1)c1ccc(NCCCN2CCOCC2)c([N+](=O)[O-])c1,-89,–,–,–,–
COc1cc(NC(=O)CCN2CCN(c3ccccc3)CC2)cc(OC)c1,·,·,–,–,–
CCc1ccc(NC(=O)Cn2c(=O)n(CCCCC(=O)NCCc3ccccc3)c(=O)c3ccccc32)cc1,·,–,–,–,–
N#CC(C(=O)NC1CCCCC1)c1nc2ccccc2nc1N1CCN(c2ccccc2F)CC1 (stereo not drawn),–,–,–,-35,–
O=C(NCc1ccccc1Cl)c1cc2c(s1)-c1ccc(Cl)cc1SC2,·,–,–,–,–
O=C(NC(c1ccccc1)c1ccc2ccccc2n1)C1CCN(CCOc2ccc(Cl)cc2)CC1 (stereo not drawn),–,–,·,·,·
Cc1ccc(-c2cc(C(=O)Oc3ccc(C#N)cc3)no2)cc1,·,–,–,–,–
Cc1cc(C)n2cc(CSc3nnc(N)s3)nc2n1,-53,–,–,–,–
COc1ccc(Nc2nnc(SC(C(=O)Nc3cc(C)ccc3C)c3ccccc3)s2)cc1 (stereo not drawn),–,–,–,–,–
COc1ccc(-c2cc(-c3ccccc3)nc(N3CCCC3)n2)cc1OC,–,41,–,–,–
O=C(/C=C/c1ccccc1)c1ccccc1,–,–,–,–,–
CC(=O)Nc1ccc(OCCC[n+]2ccccc2)cc1,–,–,–,–,–
O=C(CN1C(=O)C2C3C=CC(C3)C2C1=O)OCC(=O)c1ccc(Br)cc1 (stereo not drawn),–,–,–,-43,–
